The results in this text go back to PubChem BioAssay (NCATS).

For assay [1], the target named is Voltage-gated inwardly rectifying potassium channel KCNH2 (Homo sapiens) (UniProt Q12809). Kind of assay: qHTS Assay for Small Molecule Inhibitors of the Human hERG Channel Activity (AID 588834).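 Also: top concentration of the series differs between compounds; lower thallium flux fluorescence means stronger hERG block; nearly all actives have a fitted effect of over 50% in size.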 A digest of the protocol:
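hERG-BacMam U2OS, 2000 cells/well; 0.7X FluxOR loading 1 hr RT dark; cpd ~10 min 37 °C; stim buffer; FDSS fluorescence 2 min @ 1 s; AC50 Hill fit.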
On the technique in general: In qHTS, concentration-response curves come from the screen itself.

The target of assay [2] is Luciferin 4-monooxygenase (Photinus pyralis) (UniProt P08659). Kind of assay: Biochemical firefly luciferase enzyme assay for NPC (AID 624030). Also: nearly all actives have a fitted effect of over 70% in size. Also: potency is read from the fitted curve at half-maximal effect. In a few lines:
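Purified P. pyralis luciferase at 10 nM in 50 mM Tris Acetate (final), luminescence read within 5 minutes of enzyme addition to compounds. Activity normalised to PTC124 versus DMSO; concentration-response curves classed by r2, magnitude and activity.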

Each structure is given as a SMILES string. Results filed as inconclusive are left out. Where a call stands in place of a potency, no number is given. The source made the active and inactive calls. Calls follow the shape of the dose curve; as a rule, active = well fitted inhibition curve with a large enough effect; inconclusive = small, poorly fitted or top-dose-only effect; inactive = flat fitted curve, though single readings scatter. Where a SMILES comes first, the peptide text is derived from it. Bridges are numbered along the chain shown (N, C = ends). [ ]: non-standard residue; d: D form. hArg = N=C(N)NCCCC[C@H](N)C(=O)O; Mpa = O=C(O)CCS

Sequence of Luciferin 4-monooxygenase (Photinus pyralis) (P08659 whole entry, looked up): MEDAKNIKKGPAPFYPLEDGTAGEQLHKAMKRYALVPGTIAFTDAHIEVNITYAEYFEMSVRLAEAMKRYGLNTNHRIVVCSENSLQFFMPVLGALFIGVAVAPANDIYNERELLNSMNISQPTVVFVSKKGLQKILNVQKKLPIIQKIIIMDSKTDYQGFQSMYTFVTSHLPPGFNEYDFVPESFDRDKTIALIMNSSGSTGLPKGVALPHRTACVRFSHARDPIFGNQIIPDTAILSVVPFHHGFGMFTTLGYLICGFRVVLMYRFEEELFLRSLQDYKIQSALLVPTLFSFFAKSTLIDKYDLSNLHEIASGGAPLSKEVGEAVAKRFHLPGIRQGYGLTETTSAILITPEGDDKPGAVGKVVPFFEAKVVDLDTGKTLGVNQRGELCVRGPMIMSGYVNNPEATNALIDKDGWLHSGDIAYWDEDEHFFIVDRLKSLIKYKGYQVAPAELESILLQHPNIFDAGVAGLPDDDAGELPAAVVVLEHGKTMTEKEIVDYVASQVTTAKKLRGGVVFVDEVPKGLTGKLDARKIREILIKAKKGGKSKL
Sequence of Voltage-gated inwardly rectifying potassium channel KCNH2 (Homo sapiens) (Q12809 whole entry, looked up): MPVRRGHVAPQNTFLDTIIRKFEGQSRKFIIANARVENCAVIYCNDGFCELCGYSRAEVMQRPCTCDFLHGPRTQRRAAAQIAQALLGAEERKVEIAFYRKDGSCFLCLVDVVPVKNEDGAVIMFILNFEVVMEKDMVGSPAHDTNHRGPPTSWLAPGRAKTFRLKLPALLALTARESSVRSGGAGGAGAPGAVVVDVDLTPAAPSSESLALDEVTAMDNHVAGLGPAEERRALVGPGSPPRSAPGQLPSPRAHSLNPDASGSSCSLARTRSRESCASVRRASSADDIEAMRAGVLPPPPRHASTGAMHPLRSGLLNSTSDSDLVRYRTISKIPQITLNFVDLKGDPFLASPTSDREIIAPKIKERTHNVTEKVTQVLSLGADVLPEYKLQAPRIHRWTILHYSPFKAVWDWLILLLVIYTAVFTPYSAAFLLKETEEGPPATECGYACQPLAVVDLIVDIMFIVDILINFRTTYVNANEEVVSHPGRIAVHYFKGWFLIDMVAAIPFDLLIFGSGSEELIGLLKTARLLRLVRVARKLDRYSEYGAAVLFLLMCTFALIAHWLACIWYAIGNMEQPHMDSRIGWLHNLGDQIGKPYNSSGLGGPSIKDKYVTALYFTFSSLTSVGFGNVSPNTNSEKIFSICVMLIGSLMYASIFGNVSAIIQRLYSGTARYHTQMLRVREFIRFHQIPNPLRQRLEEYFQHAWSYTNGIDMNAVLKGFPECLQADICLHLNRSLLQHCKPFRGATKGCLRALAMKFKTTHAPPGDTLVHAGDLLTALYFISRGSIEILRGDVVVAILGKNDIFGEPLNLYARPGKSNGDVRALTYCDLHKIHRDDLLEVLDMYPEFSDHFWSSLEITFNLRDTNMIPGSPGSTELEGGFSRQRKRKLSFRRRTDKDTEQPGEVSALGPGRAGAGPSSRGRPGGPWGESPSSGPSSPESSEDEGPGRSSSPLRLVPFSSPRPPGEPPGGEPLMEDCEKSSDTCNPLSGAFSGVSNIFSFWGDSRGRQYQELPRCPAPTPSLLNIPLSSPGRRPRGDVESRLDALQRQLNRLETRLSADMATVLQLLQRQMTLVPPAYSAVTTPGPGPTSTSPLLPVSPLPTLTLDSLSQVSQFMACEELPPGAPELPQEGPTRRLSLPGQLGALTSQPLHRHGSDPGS

On to `O=C(O)CCCc1ccccc1`, for which the Potency result in assay [1] and in assay [2] was “inactive” in each case.

Regarding `CC(C)(C)C(=O)OCOC(=O)[C@@H]1N2C(=O)[C@@H](NC(=O)[C@H](N)c3ccccc3)[C@H]2SC1(C)C`, the Potency entry in assay [1] and in assay [2] was “inactive” throughout. In the case of `CCOC(=O)c1cccnc1`, the Potency entry in assay [1] and in assay [2] was “inactive” in each case. In the case of `O=C(O)c1ccc[n+]([O-])c1`, the Potency entry in assay [1] and in assay [2] was “inactive” each time. Turning to `CC1CCc2cc(F)cc3c(=O)c(C(=O)O)cn1c23` (stereo not drawn), the Potency entry in assay [1] and in assay [2] was “inactive” each time. Regarding `COc1ccccc1OC(=O)Oc1ccccc1OC`, the Potency entry in assay [1] and in assay [2] was “inactive” throughout. In the case of `Cc1cc(OI)c(C(C)C)cc1-c1cc(C(C)C)c(OI)cc1C`, the Potency entry in assay [1] and in assay [2] was “inactive” each time. For the molecule `NS(=O)(=O)c1ccc(NC(=O)CCC(=O)O)cc1`, the Potency result in assay [1] and in assay [2] was “inactive” in each case.

For the molecule `CCc1nnc(NS(=O)(=O)c2ccc(N)cc2)s1`, the Potency entry in assay [1] and in assay [2] was “inactive” in each case. Take `O=C(O)Cc1ccc(CCNS(=O)(=O)c2ccc(Cl)cc2)cc1`: the Potency entry in assay [1] and in assay [2] was “inactive” in each case.

Turning to `Nc1c2c(nc3c1CCC3)CCCC2`, the Potency entry in assay [1] and in assay [2] was “inactive” throughout. Turning to `CC(=O)SC[C@@H](Cc1ccccc1)C(=O)NCC(=O)OCc1ccccc1`, the Potency entry in assay [1] and in assay [2] was “inactive” each time.

In the case of `CC(=O)Oc1cccc(C)c1`, the Potency result in assay [1] and in assay [2] was “inactive” throughout. On to `CC(=O)Nc1ccc(OCCOCCOc2ccc(NC(C)=O)cc2)cc1`, for which the Potency entry in assay [1] and in assay [2] was “inactive” throughout.

With `CC(=O)OC[C@H]1O[C@@](COC(C)=O)(O[C@H]2O[C@H](COC(C)=O)[C@@H](OC(C)=O)[C@H](OC(C)=O)[C@H]2OC(C)=O)[C@@H](OC(C)=O)[C@@H]1OC(C)=O`, the Potency entry in assay [1] and in assay [2] was “inactive” throughout.

As for `NC(=O)[C@@H]1CSSCCC(=O)N[C@@H](CCCCN=C(N)N)C(=O)NCC(=O)N[C@@H](CC(=O)O)C(=O)N[C@@H](Cc2c[nH]c3ccccc23)C(=O)N2CCC[C@H]2C(=O)N1` ([Mpa][hArg]GDWPC-NH2; disulfide 1-7), the Potency result in assay [1] and in assay [2] was “inactive” each time. As for `CO[C@@]1(NC(=O)C(C(=O)O)c2ccc(O)cc2)C(=O)N2C(C(=O)O)=C(CSc3nnnn3C)CO[C@@H]21` (stereo partly drawn), the Potency result in assay [1] is “inactive”. On to `O=C(O)Cc1cn(-c2ccccc2)nc1-c1ccc(Cl)cc1`, for which the Potency result in assay [1] and in assay [2] was “inactive” throughout.

On to `O=C(NCN1CCOCC1)c1cnccn1`, for which the Potency result in assay [1] and in assay [2] was “inactive” in each case. `O=C1CC[C@@H](C(=O)O)N1`: the Potency result in assay [1] and in assay [2] was “inactive” throughout. Consider `Cc1c(NC(C)C)c(=O)n(-c2ccccc2)n1C`, for which the Potency result in assay [1] and in assay [2] was “inactive” in each case. On to `CC(=O)N(CC(O)CN(C(C)=O)c1c(I)c(C(=O)NCC(O)CO)c(I)c(C(=O)NCC(O)CO)c1I)c1c(I)c(C(=O)NCC(O)CO)c(I)c(C(=O)NCC(O)CO)c1I` (stereo not drawn), for which the Potency entry in assay [1] is “inactive”.

As to `Cc1ccc2c(c1)c1c3n2CCNC3CCC1` (stereo not drawn), the Potency result in assay [1] is “inactive”. Regarding `COc1cc(C(=O)NCCCCCC(=O)O)cc(OC)c1OC`, the Potency entry in assay [1] and in assay [2] was “inactive” each time.

For the molecule `C[C@@H]1CCC[C@H](C)N1`, the Potency result in assay [1] and in assay [2] was “inactive” throughout. Consider `O=C(CN1CCNCC1)NC1CCCCC1`, for which the Potency entry in assay [1] and in assay [2] was “inactive” each time.

Regarding `CC(=O)N[C@@H](Cc1ccc(O)cc1)C(=O)O`, the Potency entry in assay [1] and in assay [2] was “inactive” throughout. In the case of `O=C(NCCCN1CCOCC1)c1ccc(Cl)cc1`, the Potency result in assay [1] and in assay [2] was “inactive” in each case. With `COc1nccnc1NS(=O)(=O)c1ccc(N)cc1`, the Potency result in assay [1] and in assay [2] was “inactive” throughout. As to `Cc1onc(-c2ccccc2)c1-c1ccc(S(N)(=O)=O)cc1`, the Potency result in assay [1] and in assay [2] was “inactive” throughout. As for `O=C(O)c1ccc(OCCCOc2ccc(C(=O)O)cc2)cc1`, the Potency entry in assay [1] and in assay [2] was “inactive” each time. Take `C[C@@H]1O[C@@H](OC[C@H]2O[C@@H](Oc3c(-c4ccc(O)c(O)c4)oc4cc(O)cc(O)c4c3=O)[C@H](O)[C@@H](O)[C@@H]2O)[C@H](O)[C@H](O)[C@H]1O`: the Potency result in assay [1] and in assay [2] was “inactive” in each case. For the molecule `O=C(O)c1ccccc1C(=O)Nc1ccc(S(=O)(=O)Nc2nccs2)cc1`, the Potency result in assay [1] and in assay [2] was “inactive” throughout. For the molecule `O=C(O)Cn1c(C(=O)Nc2nc(-c3ccccc3Cl)cs2)cc2ccccc21`, the Potency result in assay [1] is “inactive”. The Potency in assay [2] was 12.8 µM (active). As to `C=CCSCC1Nc2cc(Cl)c(S(N)(=O)=O)cc2S(=O)(=O)N1` (stereo not drawn), the Potency result in assay [1] and in assay [2] was “inactive” throughout. For the molecule `O=C(O)CCC(=O)O`, the Potency entry in assay [1] and in assay [2] was “inactive” throughout. In the case of `O=c1[nH]cnc2nc[nH]c12`, the Potency result in assay [1] and in assay [2] was “inactive” throughout. As for `CN1C[C@@H]2C[C@H]1CN2c1cc2c(cc1F)c(=O)c(C(=O)O)cn2C1CC1`, the Potency entry in assay [1] and in assay [2] was “inactive” each time.
